Screens from PubChem.
Rows were chosen to be rich in hits. Some 19% of all compounds tested hit in one or more screens of this group.
HT1080 IDH1KD tx = qHTS for induction of synthetic lethality in tumor cells producing 2HG: qHTS for the HT-1080-IDH1KD cell line | HT-1080 IDH1 knockdown viability, ATP luminescence, 48 h | Potency, µM (doses to about 46.1 µM), for inactives: top-dose activity, negative = toxicity, hits mostly cytotoxic | 360,000 compounds, 2% hits;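 also: potency is read from the fitted curve at half-maximal effect; 0% = DMSO wells and -100% = cell-free medium wells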
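Luminescent ATP read-out (CellTiter-Glo, 10 min at room temperature) after 48 h compound exposure at 37 °C gave viability of IDH1-knockdown HT-1080 cells. Activity was normalised to DMSO and cell-free wells, then fitted as concentration-response curves.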
HT1080-NT tox = qHTS for induction of synthetic lethality in tumor cells producing 2HG: qHTS for the HT-1080-NT fibrosarcoma cell line; Potency, µM (top dose mostly 46.1 µM), inactives show at the highest dose activity, negative = less viability, actives largely listed as cytotoxic; AID 686970, 2013; HT-1080-NT fibrosarcoma viability, CellTiter-Glo ATP luminescence, 48 h; 360,000 compounds, 1.6% hits;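 also: NT is the 2HG producing partner of a matched IDH1 knockdown line; potency is read from the fitted curve at half-maximal effect; 0% = DMSO-treated cells and -100% = media-only wells without cells; nearly all actives have a fitted effect of over 55% in size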
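HT-1080-NT; 750 cells/well; 5% FBS RPMI; 48 h compound, 37 degrees C; CellTiter-Glo luminescence; curve fitting and curve-class assignment.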
DT40 TDP1 CPT = qHTS for Inhibitors of human tyrosyl-DNA phosphodiesterase 1 (TDP1): qHTS in cells in presence of CPT. AID 686979, 2013. chicken DT40 Tdp1-/-;hTDP1 cells + 20 nM CPT, ATP luminescence, 48 h. 420,000 compounds, 12% hits. Potency, µM (titrated, usually from 46.2 µM), without a hit: at the top dose activity change, negative = growth inhibition, hits mostly inhibitors; also: potency is read from the fitted curve at half-maximal effect; nearly all actives have a fitted effect of over 55% in size
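Cell growth measured by CellTiter-Glo luminescence after a minimum 48 h, 37 C compound exposure with 20 nM CPT in Tdp1-knockout DT40 cells stably expressing hTDP1, seeded 400/well; qHTS titration format.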
IL1B secr inh = qHTS for Inhibitors of Inflammasome Signaling: IL-1-beta AlphaLISA Primary Screen; THP-1 LPS/ATP IL-1B secretion, AlphaLISA, 16 h; stronger effect = lower value; activity change, % at 57.5 µM; 360,000 compounds, 4.7% hits; in the data active = activity change below about -50%; inconclusive = mostly about -30% to -49%
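Secreted IL-1B measured by AlphaLISA bead assay after 16 h compound exposure of THP-1 cells; compounds (final up to 57.5 uM) added 1 h before LPS (250 ng/mL) and ATP (1.25 mM) stimulation; lower signal means less secretion.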
TDP1 cell noCPT = qHTS for Inhibitors of human tyrosyl-DNA phosphodiesterase 1 (TDP1): qHTS in cells in absence of CPT. AID 686978, 2013. DT40 Tdp1-/- hTDP1 cells, no CPT, ATP luminescence, 48 h. Potency, µM (top dose mostly 46.2 µM), for the others: top-dose activity change, negative = growth inhibition, usual class: inhibitors. 420,000 compounds, 15% hits; also: potency is read from the fitted curve at half-maximal effect; nearly all actives have a fitted effect of over 55% in size
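Compound effects on proliferation are scored in DT40 Tdp1-/-;hTDP1 cells in the absence of CPT. ATP levels (CellTiter-Glo luminescence) are recorded after a ≥48 hr, 37 °C incubation.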
uPA generation = qHTS for Inhibitors of Cell Surface uPA Generation; cell surface uPA generation assay, qHTS; Potency, µM (series often up to 38.3 µM), inactives show top-dose activity change, negative = inhibition, most hits filed as inhibitors; 330,000 compounds, 0.31% hits; active = well fitted inhibition curve with a large enough effect; inconclusive = small, poorly fitted or top-dose-only effect; inactive = no such curve, though single readings can be large or run the other way; tested in mouse RAW 264.7 cells; also: potency is read from the fitted curve at half-maximal effect; nearly all actives have a fitted effect of over 55% in size
Numbers without * were called inactive; [ ] = remark or other dose. Unless noted, calls follow the shape of the dose curve; as a rule, active = well fitted curve in the direction sought with a large enough effect; inconclusive = small, poorly fitted or top-dose-only effect, or another doubt; inactive = no such curve, though single readings can be large; an effect the other way counts as inactive or inconclusive. Unless noted, % is scaled to controls: 0 for no effect and ±100 for the full control effect.

Screening O=S(=O)(Cc1nnnn1-c1ccc(Br)cc1)c1ccccc1 returned HT1080 IDH1KD tx 0%, HT1080-NT tox -3%, DT40 TDP1 CPT -12%, IL1B secr inh -22 and TDP1 cell noCPT -9%.
Screening Cc1cccc(-n2nc(C(=O)c3ccco3)cc(-c3nc4ccccc4[nH]3)c2=N)c1 returned HT1080 IDH1KD tx -7%, HT1080-NT tox 0%, DT40 TDP1 CPT 16µM*, IL1B secr inh -12, TDP1 cell noCPT 8.2µM* and uPA generation 0%.
Screening CCCOc1ccc(-c2nc(C#N)c(N3CCN(CC)CC3)o2)cc1 returned HT1080 IDH1KD tx -1%, HT1080-NT tox -8%, DT40 TDP1 CPT inconclusive, IL1B secr inh -60*, TDP1 cell noCPT inconclusive and uPA generation -1%.
Fc1cccc(CNCC2CCCO2)c1 (configuration not stated) was read as HT1080 IDH1KD tx 10%, HT1080-NT tox 8%, DT40 TDP1 CPT -7%, IL1B secr inh 3, TDP1 cell noCPT -3% and uPA generation 2%.
CC(NC(=O)CCCC1=NS(=O)(=O)c2ccccc2N1)c1ccccc1 (configuration not stated) was read as DT40 TDP1 CPT -28% and TDP1 cell noCPT inconclusive.
Screening COc1cc(Cl)c(C)cc1NC(=O)Cn1cc(S(=O)(=O)N2CCC(C)CC2)c2ccccc2c1=O returned DT40 TDP1 CPT -16% and TDP1 cell noCPT -20%.
CCOC(=O)c1cnc(Nc2ccc(OCC)cc2)nc1C was read as HT1080 IDH1KD tx 23%, HT1080-NT tox 7%, DT40 TDP1 CPT -2%, IL1B secr inh -4, TDP1 cell noCPT -11% and uPA generation -3%.
For COc1cc(C#Cc2c(-c3cncn3C)n(C)c3ccc(-c4cc(OC)c(OC)c(OC)c4)cc23)cc(OC)c1 the results were HT1080 IDH1KD tx inconclusive, HT1080-NT tox inconclusive, DT40 TDP1 CPT 21µM*, IL1B secr inh -76*, TDP1 cell noCPT 16µM* and uPA generation inconclusive.
Screening COc1cc(CNC(=O)c2ccc3c(c2)c(C)c(C)n3Cc2cccc(C)c2)cc(OC)c1OC returned DT40 TDP1 CPT 18µM* and TDP1 cell noCPT 8.2µM*.
`COc1cccc(CN(C)C(=O)c2ccc(S(=O)(=O)Nc3cccc(C)c3C)cc2)c1OC` gave HT1080 IDH1KD tx -24%, HT1080-NT tox -12%, DT40 TDP1 CPT 18µM*, IL1B secr inh -12 and TDP1 cell noCPT 18µM*.
Screening CCCc1nn2c(=O)cc(COC(=O)c3ccc(NC(=O)c4cccs4)cc3)nc2s1 returned DT40 TDP1 CPT inconclusive and TDP1 cell noCPT 21µM*.
Screening CN(c1ccccc1)S(=O)(=O)c1cccc(NC(=O)C2CC(=O)N(Cc3ccccc3)C2)c1 (configuration not stated) returned HT1080 IDH1KD tx -1%, HT1080-NT tox 0%, DT40 TDP1 CPT 16µM*, IL1B secr inh -22, TDP1 cell noCPT 21µM* and uPA generation 7%.
O=C(CSc1nnc(-c2ccccc2)c(-c2ccccc2)n1)NCC1CCCO1 (configuration not stated) was read as HT1080 IDH1KD tx 9%, HT1080-NT tox 13%, DT40 TDP1 CPT -6%, IL1B secr inh -29, TDP1 cell noCPT inconclusive and uPA generation 4%.
`Cc1cccc(NC(=O)CCC(=O)Nc2nnc(C(F)(F)F)s2)c1` gave HT1080 IDH1KD tx 12%, HT1080-NT tox inconclusive, DT40 TDP1 CPT 10%, IL1B secr inh 20, TDP1 cell noCPT 5% and uPA generation 3%.
For COc1ccc(-n2c(CCC(=O)O)ccc2-c2ccc(F)cc2)c(OC)c1 the results were HT1080 IDH1KD tx 5%, HT1080-NT tox 1%, DT40 TDP1 CPT 2%, IL1B secr inh 13, TDP1 cell noCPT -1% and uPA generation 3%.
Screening CN(C(=O)Cn1nc(Cc2cccnc2)c2ccccc2c1=O)c1cccc(C(F)(F)F)c1 returned DT40 TDP1 CPT -18% and TDP1 cell noCPT -21%.
Screening Cc1cc(C)cc(NC(=O)CSc2nc3c(oc4ccccc43)c(=O)n2-c2ccccc2)c1 returned HT1080 IDH1KD tx 0%, HT1080-NT tox 12%, DT40 TDP1 CPT -16%, IL1B secr inh -14, TDP1 cell noCPT inconclusive and uPA generation 12%.
For CCOC(=O)c1c(C)[nH]c(C)c1C(=O)COC(=O)/C=C/c1ccco1 the results were HT1080 IDH1KD tx 3%, HT1080-NT tox -12%, DT40 TDP1 CPT -11%, IL1B secr inh 9, TDP1 cell noCPT -19% and uPA generation -1%.
Screening Cn1c(-n2c(-c3ccco3)nc3ccccc3c2=O)nc2ccccc21 returned HT1080 IDH1KD tx inconclusive, HT1080-NT tox -22%, DT40 TDP1 CPT 3.7µM*, IL1B secr inh 11, TDP1 cell noCPT 5.8µM* and uPA generation -16%.
COc1ccccc1C(=O)N(Cc1sccc1C)C1CCS(=O)(=O)C1 (configuration not stated) was read as HT1080 IDH1KD tx 10%, HT1080-NT tox 10%, DT40 TDP1 CPT -11%, IL1B secr inh -9, TDP1 cell noCPT 3% and uPA generation -15%.
`O=C(COc1ccccc1)Nc1cccc(-c2cn3cccnc3n2)c1` gave HT1080 IDH1KD tx 11%, HT1080-NT tox 8%, DT40 TDP1 CPT 21µM*, IL1B secr inh inactive, TDP1 cell noCPT inconclusive and uPA generation -4%.
For Cn1cc(C(=O)N/N=C/C2=C(N3CCOCC3)C(=C/c3ccc([N+](=O)[O-])cc3)/CC2)ccc1=O the results were HT1080 IDH1KD tx -3%, HT1080-NT tox -5%, DT40 TDP1 CPT inconclusive, IL1B secr inh 1, TDP1 cell noCPT -27% and uPA generation -1%.
Screening CC(=O)N(Cc1ccc(F)cc1)c1cccc(C)c1C returned HT1080 IDH1KD tx -13%, HT1080-NT tox 0%, DT40 TDP1 CPT inconclusive, IL1B secr inh 21, TDP1 cell noCPT 21µM* and uPA generation 5%.
C[C@H](CO)N1C[C@H](C)[C@H](CN(C)S(C)(=O)=O)OCc2ccccc2-c2c(n(C)c3ccccc23)C1=O was read as HT1080 IDH1KD tx 0%, HT1080-NT tox 6%, DT40 TDP1 CPT -21%, IL1B secr inh 5 and TDP1 cell noCPT -23%.
Screening O=C(N/N=C/c1cccnc1)c1cc(-c2ccccc2OCc2ccccc2)n[nH]1 returned HT1080 IDH1KD tx inconclusive, HT1080-NT tox inconclusive, DT40 TDP1 CPT inconclusive, IL1B secr inh -23, TDP1 cell noCPT 23µM* and uPA generation -2%.
Screening NC(C(=O)O)c1ccc(P(=O)(O)O)cc1 (configuration not stated) returned DT40 TDP1 CPT -4% and TDP1 cell noCPT -7%.
Screening Cc1ccc(NC(=O)CSc2n[nH]c(-c3ccccn3)n2)cc1 returned HT1080 IDH1KD tx inconclusive, HT1080-NT tox -15%, DT40 TDP1 CPT 5.8µM*, IL1B secr inh 57, TDP1 cell noCPT -79% and uPA generation -16%.
`O=C(CSc1n[nH]c(-c2ccncc2)n1)Nc1ccccc1` gave HT1080 IDH1KD tx 4%, HT1080-NT tox -1%, DT40 TDP1 CPT 2%, IL1B secr inh 15, TDP1 cell noCPT -8% and uPA generation 0%.
